Hit rate of the full screen: of about 1,500 compounds, about 460 (31%) were called active.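 How the source made its calls: active means viability at or below 80% at any tested concentration, marking the compound as toxic; inactive means the rest.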 Only a sample is shown. Measured potencies and affinities stand elsewhere.
Experiment: THP-1 cell cytotoxicity, dose response, cytotoxicity control for Vif-APOBEC3G degradation inhibitor project, THP-1 cells (AID 1117359)
Settings: THP-1 viability, CellTiter-Glo luminescence, 72 h; series mostly up to 40 µM
With `CCOC(=O)C1(C)NC(c2ccco2)C2C(=O)N(CC)C(=O)C21` (configuration not stated) the outcome was “inactive”. With `O=C1CC(c2ccco2)CC(O)=C1C=NCC1CCNCC1` (configuration not stated) the outcome was “inactive”. In the case of `Cc1cccc(/C=C(\C(=O)O)c2ccc(S(=O)(=O)N3CCCC3)s2)c1`, the outcome was “inactive”. In the case of `O=C(C1CCN(S(=O)(=O)N2CCC3(CC2)OCCO3)CC1)N1CCOCC1`, the outcome was “inactive”. For `COc1ccccc1NCCC(=O)OCC(=O)NCc1ccco1`, the outcome was “inactive”. In the case of `CCOC(=O)c1ccc(NC(=O)CSCc2ccco2)cc1`, the outcome was “inactive”. For `Cc1ccc(NC(=O)CNC(=O)COc2ccccc2)nc1`, the outcome was “inactive”. For `COc1cccc(C(=O)N2CCN(Cc3nc(CC4CC4)no3)CC2)c1`, the outcome was “inactive”. For `CCCCC(O)(CCCC)C(=O)N/N=C(\C)c1ccc(Cl)cc1`, the outcome was “inactive”. In the case of `NC(=O)c1ccc(N2CCN(c3ccc(O)cc3)CC2)c([N+](=O)[O-])c1`, the outcome was “inactive”. In the case of `CCC(=O)Nc1ccc(S(=O)(=O)NC[C@H]2O[C@@H](n3cc(C)c(=O)[nH]c3=O)C[C@@H]2O)cc1`, the outcome was “inactive”. For `C=C(C)C1CC=C(C)/C(=N\NC(=O)CCC(=O)Nc2ccc(C)c(C)c2)C1` (configuration not stated), the outcome was “inactive”. In the case of `c1coc(CNc2nc(-c3cccs3)cs2)c1`, the outcome was “inactive”. For `O=C(Nc1cc(Cl)cc(Cl)c1)c1coc(=O)c(Br)c1`, the outcome was “inactive”. For `C[c-]1[c-](C)[c-](C)[c-](C)[c-]1C.[Fe].c1cc2nccc(N3CCCC3)[c-]2c1` (configuration not stated), the outcome was “inactive”. For `CCn1c(SC(C)C)nnc1-c1cc(-c2ccccc2)sc1N`, the outcome was “inactive”. For `COc1ccc(C(=O)O)cc1S(=O)(=O)N1CCCc2ccccc21`, the outcome was “inactive”. In the case of `COCCn1c(SCC(=O)Nc2ccccc2F)nc2c([nH]c3ccccc32)c1=O`, the outcome was “inactive”. In the case of `CC1=C(C#N)C(=O)N(C2CCS(=O)(=O)C2)C(=O)/C1=C\c1ccc(C)o1` (configuration not stated), the outcome was “inactive”. With `S=c1[nH]nc(COc2ccc(Cl)cc2)n1Cc1ccccc1` the outcome was “inactive”. In the case of `CCCC(=O)NC(C)C(c1cccs1)N1CCN(C)CC1` (configuration not stated), the outcome was “inactive”. For `CCOc1ccccc1N1C(=O)CC(Nc2ccc(N3CCOCC3)cc2)C1=O` (configuration not stated), the outcome was “inactive”. In the case of `CN(C(=O)COc1ncnc2sccc12)c1ccccc1`, the outcome was “inactive”. With `O=C(C1CCC(CNc2c(N3CCCCC3)c(=O)c2=O)CC1)N1CCN(C2CCCCC2)CC1` (configuration not stated) the outcome was “inactive”. For `CC(=O)N1CCN(c2ccc(NCc3ccccc3)cc2)CC1`, the outcome was “inactive”. With `Cc1sc2nc(C)n(/N=C/c3ccccc3O)c(=O)c2c1C` the outcome was “inactive”. With `COc1cc2c(cc1N)-c1ccc(N)cc1C2` the outcome was “inactive”. For `C=C(C)C(=O)Nc1cccc(C2=NOC3(C2)C[C@@H](C(N)=O)N(C(=O)c2cc([N+](=O)[O-])cc([N+](=O)[O-])c2)C3)c1` (some centres not stated), the outcome was “inactive”. In the case of `O=C(O)c1cc(Nc2cc(Cl)c3nonc3c2[N+](=O)[O-])ccc1O`, the outcome was “inactive”. With `Cc1ccc(S(=O)(=O)Cn2nnnc2C(CC(C)C)N2CCN(C)CC2)cc1` (configuration not stated) the outcome was “inactive”. With `Cc1cc(C)cc(NCCC#N)c1` the outcome was “inactive”. In the case of `CCOC(=O)C1=C(O)/C(=C\c2ccc(CNC(=O)C(=O)Nc3ccccc3)o2)N=C1C`, the outcome was “inactive”. In the case of `CCCOC(=O)Nc1sc2c(c1C(=O)OCC)CCC2`, the outcome was “inactive”. In the case of `Cc1c(C(=O)O)cccc1-n1c(C)cc(/C=N/Nc2ccc([N+](=O)[O-])cn2)c1C`, the outcome was “inactive”. For `CCOC(=O)CSc1nncc2ccc(OC)c(OC)c12`, the outcome was “inactive”. For `CC(NC(=O)Nc1ccc(O)cc1)(C(F)(F)F)C(F)(F)F`, the outcome was “inactive”. For `N#Cc1c(-c2ccccc2)nc2n1CCS2`, the outcome was “inactive”. With `Nc1ccc(-c2nc3cc(N)ccc3n2CCO)cc1` the outcome was “inactive”. For `CC(=O)Nc1ccc(C(=O)Nc2cccc(-c3cnc4ccccc4n3)c2)cc1`, the outcome was “inactive”. With `CC1=CC(C)(C)n2c(O)c(N=NC(N)=S)c3c(C)c(C)cc1c32` the outcome was “inactive”. For `COC(=O)CCC(=O)OC1(C)C(=O)C2=CN(CCCOC(C)C)C(c3ccc(OC)cc3)=CC2=C(Br)C1=O` (configuration not stated), the outcome was “inactive”. With `O=C(O)C1Nc2ccc(Br)cc2C2C=CCC12` (configuration not stated) the outcome was “inactive”. In the case of `C/C(=N\Nc1ccc2nncn2n1)c1ccc(Br)s1`, the outcome was “inactive”. In the case of `CC(=O)Nc1ccc(/C=N/Nc2ccc(C(=O)c3c(C)cc4ccccn34)cc2[N+](=O)[O-])cc1`, the outcome was “inactive”. With `O=C1CC(Nc2ccc(N3CCOCC3)cc2)C(=O)N1c1cccc(C(F)(F)F)c1` (configuration not stated) the outcome was “inactive”. For `O=C(O)c1ccc(-n2cccc2/C=N\NC(=O)c2cc3cc(Br)ccc3o2)cc1`, the outcome was “inactive”. With `CCOC(=O)C1CCN(C(=O)Nc2ccc3nc(-c4ccco4)c(-c4ccco4)nc3c2)CC1` the outcome was “inactive”. In the case of `O=C(O)Cn1c(=O)c2c(c3ccccc31)CCC2`, the outcome was “inactive”. With `O=C(O)c1cccc(-n2cccc2/C=C/[N+](=O)[O-])c1` the outcome was “inactive”. With `Cc1cccc(NC(=S)NC(=O)/C=C/c2ccco2)c1` the outcome was “inactive”. In the case of `CC(=O)c1ccc(S(=O)(=O)Nc2cccc(-c3ccc(N4CCOCC4)nn3)c2)cc1`, the outcome was “inactive”. For `CCCCOC(=O)CCCN1C(=O)/C(=C2\SC(=S)N(CCCC(=O)OCCCC)C2=O)SC1=S`, the outcome was “inactive”. In the case of `Nc1ncnc2c1cnn2C1CCCCC1`, the outcome was “inactive”. In the case of `Cc1ccc(Nc2ccc(N)cc2S(=O)(=O)O)cc1`, the outcome was “inactive”. With `CCOCCCNC(=O)C1CCN(S(=O)(=O)CC)CC1` the outcome was “inactive”. With `CCOC(=O)N1CCC(NC(=O)c2ccc(OC)c(CN3CC(=O)N4CCCC4C3=O)c2)CC1` (configuration not stated) the outcome was “inactive”. In the case of `C=CCN1C(=O)/C(=C\c2ccco2)C(C(=O)OC)=C1C`, the outcome was “inactive”. For `O=C(O)c1ccc(S(=O)(=O)c2ccc([N+](=O)[O-])cc2[N+](=O)[O-])cc1`, the outcome was “inactive”. With `O=[N+]([O-])c1ccccc1S(=O)(=O)NC1CCCC1` the outcome was “inactive”. In the case of `CCNC(=O)C1CC(=O)N(Cc2ccc(F)cc2)C(=Nc2ccc(OC)cc2)S1` (configuration not stated), the outcome was “inactive”. In the case of `CCOC(=O)C1CC(CN2C(=O)c3ccccc3C2=O)OC1=O` (configuration not stated), the outcome was “inactive”. For `CC1CCCCC1NC(=S)Nc1cccc(S(=O)(=O)N(C)C)c1` (configuration not stated), the outcome was “inactive”. For `O=C1N(Cc2cccnc2)C[C@@H]2C[C@@H](c3ccc4nsnc4c3)N3CCC[C@@]123`, the outcome was “inactive”. In the case of `Cc1cc(NC(=O)Cc2cccs2)no1`, the outcome was “inactive”. In the case of `CN1CCN(NC(=O)c2ccc(S(=O)(=O)N3CC4(C)CC3CC(C)(C)C4)cc2)CC1` (configuration not stated), the outcome was “inactive”. With `CCC(C)n1c(-c2cccc(S(=O)(=O)N3CCOCC3)c2)n[nH]c1=S` (configuration not stated) the outcome was “inactive”. In the case of `Cc1cc(NC(=O)Cn2cnc3c(nnn3-c3cccc(F)c3)c2=O)no1`, the outcome was “inactive”. In the case of `Oc1c(CN2CCOCC2)cc(CN2CCOCC2)c(O)c1O`, the outcome was “inactive”. With `COc1ccccc1NS(=O)(=O)c1cc(C(=O)NCCN2CCOCC2)ccc1Cl` the outcome was “inactive”. For `CCOc1ccc(-n2c(SCC(N)=O)nnc2-c2cccnc2)cc1`, the outcome was “inactive”. For `CN(Cc1cccs1)C(=O)Cn1cnc2ccccc2c1=O`, the outcome was “inactive”. In the case of `O=C1CC(NCc2ccco2)C(=O)N1CCc1ccccc1` (configuration not stated), the outcome was “inactive”. For `O=C(NCCc1ccccc1)c1ccc2nc(-c3ccco3)c(-c3ccco3)nc2c1`, the outcome was “inactive”. For `Cc1c(F)cccc1NC(=O)CCCCCC1NC(=O)NC1C` (configuration not stated), the outcome was “inactive”. In the case of `CCN1C[C@@H]2[C@@H]3C(=O)N(Cc4ccccc4)C(=O)[C@@H]3[C@](C)(C(=O)OC)N2C1=NC1CCCCC1`, the outcome was “inactive”. With `CO[C@H]1C=CO[C@@]2(C)Oc3c(C)c(O)c4c(O)c(c(C=NN5CCN(C)CC5)c(O)c4c3C2=O)NC(=O)C(C)=CC=C[C@H](C)[C@H](O)[C@@H](C)[C@@H](O)[C@@H](C)[C@H](OC(C)=O)[C@@H]1C` the outcome was “inactive”. For `CSc1ccc(CN(C)CC(=O)NC(=O)NCCC2=CCCCC2)cc1`, the outcome was “inactive”. In the case of `CC1(OC(=O)C2CCCC2)C(=O)C=C2C=C(c3ccsc3)OC=C2C1=O` (configuration not stated), the outcome was “inactive”. With `CC1(CCl)N([O-])C2=C(CCCC2)[N+]1=O` (configuration not stated) the outcome was “inactive”. With `O=C(NN=C1CCCCCC1)c1cccnc1` the outcome was “inactive”. With `O=C(N/N=C/c1cccnc1)c1cc(O)c(O)c(O)c1` the outcome was “inactive”. In the case of `Cc1cc(C)n(CC(=O)NNC(=O)c2ccc(NC(=O)CC#N)cc2)n1`, the outcome was “inactive”. In the case of `CN(C)c1ccc(N/C=C/C(=O)c2ccco2)cc1`, the outcome was “inactive”. For `Nc1cc(N)nc(SCc2cc([N+](=O)[O-])cc3c2OCOC3)n1`, the outcome was “inactive”. In the case of `Cc1ccc(N/N=C/c2c(C)c(C#N)c(=O)n(C)c2O)cc1C`, the outcome was “inactive”. For `Cn1ccnc1Sc1ccc(/C=N/NC(=O)c2ccccc2O)cc1[N+](=O)[O-]`, the outcome was “inactive”. In the case of `O=S(=O)(c1ccc(NC(=S)N/N=C/c2ccc(O)c(O)c2)cc1)N1CCOCC1`, the outcome was “inactive”. For `O=C1C(=Cc2ccco2)CCCC1=Cc1ccco1`, the outcome was “inactive”. In the case of `O=C(COC(=O)COc1ccc(Cl)cc1Cl)NC1CCCCCC1`, the outcome was “inactive”. For `CN1CCN(C(=O)/C(=C/c2ccc(F)cc2)NC(=O)c2ccccc2)CC1`, the outcome was “inactive”. With `O=C(Cc1c(F)cccc1Cl)NNC(=O)c1ccccc1Cl` the outcome was “inactive”. With `COc1ccc2nc(-c3ccccc3)cc(C(=O)OCC(=O)N3CC(C)OC(C)C3)c2c1` (configuration not stated) the outcome was “inactive”. With `O=C(c1coc(=O)c(Br)c1)N1CCCc2ccccc21` the outcome was “inactive”. In the case of `CCCCN(C(=O)c1ccccc1OCc1ccc(F)cc1)c1c(N)n(CC(C)C)c(=O)[nH]c1=O`, the outcome was “inactive”. In the case of `COc1ccc(S(N)(=O)=O)cc1C(=O)OCC(=O)NC(C)(C#N)C1CC1` (configuration not stated), the outcome was “inactive”. In the case of `CCc1ccc(N2C(=O)Cc3c2nc(N)c(C#N)c3N)cc1`, the outcome was “inactive”. In the case of `COC(=O)c1ccccc1NC(=O)c1noc2c1CCC2`, the outcome was “inactive”. In the case of `CC(C)(C)c1ccc(S(=O)(=O)N2CCCCC2)cc1`, the outcome was “inactive”. For `O=C(CN1CCN(S(=O)(=O)c2ccc(F)cc2)CC1)c1ccc(O)c(O)c1`, the outcome was “inactive”. In the case of `O=C(CCS(=O)(=O)c1ccc(Br)cc1)N1CCN(c2ccc(F)cc2)CC1`, the outcome was “inactive”. For `CC(=O)Nc1ccc(NC(=O)C(C)OC(=O)CC23CC4CC(CC(Br)(C4)C2)C3)cc1` (configuration not stated), the outcome was “inactive”. In the case of `CC(=O)OC1OCCOC1NC(=S)Nc1ccc(C)cc1` (configuration not stated), the outcome was “inactive”. With `CC(C)(C)NCCCCOc1ccc(F)cc1` the outcome was “inactive”. For `COC/C=C/C1=CC2=CC(=O)C(C)(OC(=O)c3ccco3)C(=O)C2=CO1` (configuration not stated), the outcome was “inactive”. For `O=c1c(N=Nc2ccc(O)cc2)c(-c2ccccc2)[nH]n1-c1ccc([N+](=O)[O-])cc1`, the outcome was “inactive”. For `O=C(c1cc2ccccc2o1)N1CC=C(c2ccccc2)CC1`, the outcome was “inactive”. For `COc1ccc2nc(NNC(=O)c3cc(=O)c4ccccc4o3)sc2c1`, the outcome was “inactive”.

Reference: PubChem BioAssay AID1117359 (Southern Research Institute, 2015)
